T cruzi growth-1: blocks T. cruzi growth in NIH3T3 culture; 77,000 compounds, 5.9% hits; inhibition, % at 8.34 µM; T. cruzi beta-gal in NIH3T3, GalScreen luminescence, 90 h;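 active = mean inhibition above about 93%, with at least 55% of replicates each passing it, limit read from the data, passing the limit was not always enough; inconclusive = only one of those two conditions holds; inactive = neither condition holds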
C diff HTS: inhibitors of Clostridium difficile growth; Clostridium difficile clinical isolate growth, OD600, 24 h; active compounds read low; growth activity, negative = inhibition, % at 16 µg/mL (by protocol); 86,000 compounds, 0.25% hits; AID 1259249;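 active = mean growth activity at or below -80% and every replicate also at or below -80%; inconclusive = mean at or below -80% but some replicate above -80%; inactive = mean growth activity above -80%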;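 also: 0% = DMSO wells and -100% = levofloxacin 16 µg/mL wells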
Pf Dd2 growth: inhibitors of Plasmodium falciparum Dd2 growth; P. falciparum Dd2 growth, SYBR Green, 72 h; active compounds read low; activity change, % at 10 µM; 94,000 compounds, 2.3% hits; AID 1159554; in the data active = activity change below about -80%; inconclusive = no clear call, values can overlap the other calls
T cruzi growth-2: inhibitors of T. cruzi proliferation | AID 651739 | inhibition, % at 8.35 µM | 5,600 compounds, 72% hits | shares compounds with T cruzi growth-1 | T. cruzi beta-gal in NIH3T3, GalScreen luminescence, 90 h;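 active = mean replicate inhibition above about 95% and at least 55% of replicates individually reaching it, limit read from the data; inconclusive = only one of the two criteria is met; inactive = neither criterion is met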
T cruzi growth-3: Trypanosoma cruzi proliferation inhibition | shares compounds with T cruzi growth-1 | T. cruzi beta-gal in NIH3T3, GalScreen luminescence, 90 h | inhibition, % at 2.09 µM | 5,600 compounds, 21% hits;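 active = mean inhibition above about 95%, with at least 55% of replicates also reaching it, limit read from the data; inconclusive = meets just one of the two conditions; inactive = meets neither condition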;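 also: plate controls were neutral control median for no effect and positive control median for full effect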
3T3 cytotox: kills mouse NIH/3T3 fibroblasts; shares compounds with T cruzi growth-1; NIH/3T3 viability, CellTiter-Glo ATP luminescence, 90 h; cytotoxicity (signal decrease), % at 8.35 µM; 5,600 compounds, 14% hits; AID 651742;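 active = mean signal decrease across replicates above about 35% based on untreated-well scatter, with enough replicates individually passing, limit read from the data; inconclusive = no rule stated though some were filed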;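 also: 0% = median of neutral control wells and 100% = median of positive control wells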
3T3 cytotox 2: NIH/3T3 (mouse) viability loss; shares compounds with T cruzi growth-1; NIH/3T3 viability, CellTiter-Glo ATP luminescence, 90 h; inhibition, % at 24.9 µM; 5,600 compounds, 56% hits; AID 651744;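 active = mean loss of cell viability signal at or above a set limit, and enough replicates individually reaching it; inconclusive = meets only the mean limit or only the replicate share; inactive = meets neither condition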;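 also: 0% = median of neutral control wells and 100% = median of positive control wells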
* hit, by the source's call; ? = inconclusive; . = no result shown; + = active, no number. In the library only some 6.8% were active in any assay of this set; here they are far more common.

SMILES | T cruzi growth-1 | C diff HTS | Pf Dd2 growth | T cruzi growth-2 | T cruzi growth-3 | 3T3 cytotox | 3T3 cytotox 2
C[C@@H]1CN([C@H](C)CO)C(=O)c2cc(Br)cnc2O[C@@H]1CN(C)C(=O)C1CCC1 | -36.5 | . | 39.6 | . | . | . | .
COc1ccccc1-c1cn(CC[C@H]2CC[C@H](NC(=O)CCN3CCCCC3)[C@H](CO)O2)nn1 | -51.2 | 2.7 | -18.1 | . | . | . | .
COc1ccccc1-c1ccc2c(c1)O[C@H](CN(C)C(=O)c1ccccc1)[C@@H](C)CN([C@@H](C)CO)S2(=O)=O | 19.0 | 5.2 | -59.7 | . | . | . | .
C[C@@H]1CN([C@H](C)CO)S(=O)(=O)c2ccc(-c3ccccc3F)cc2O[C@H]1CN(C)Cc1ccncc1 | 116.3* | -18.8 | -42.0 | 99.4* | 105.1* | 92.0* | 103.3*
CCC(=O)N1C[C@H](C)[C@H](OC)CN(C)C(=O)c2cc(NC(=O)C3CCOCC3)ccc2OC[C@@H]1C | . | . | 15.6 | . | . | . | .
COC(=O)[C@@H]1[C@@H](CO)[C@@H]2Cn3c(ccc(-c4ccccc4OC)c3=O)[C@@H]2N1CC1CCCC1 | + | -7.9 | . | 37.7 | 13.3 | -1.1 | 33.2*
C[C@@H]1CN([C@H](C)CO)S(=O)(=O)c2ccc(C#CCN(C)C)cc2O[C@H]1CN(C)Cc1ccccn1 | ? | 0.7 | -51.8 | 97.4* | 74.2 | 16.5 | 25.6*
CCCNC(=O)C[C@H]1CC[C@@H]2[C@H](COC[C@@H](O)CN2C(=O)c2cc(Cl)cc(Cl)c2)O1 | 10.4 | . | 8.6 | . | . | . | .
COCC(=O)N1C[C@@H](C)[C@H](OC)CN(C)C(=O)c2cc(NC(=O)c3cnccn3)ccc2OC[C@@H]1C | 59.3 | . | 23.2 | . | . | . | .
C/C=C/c1ccc2c(c1)O[C@H](CN(C)C(=O)c1ccccc1)[C@@H](C)CN([C@H](C)CO)S2(=O)=O | . | 1.8 | -22.7 | . | . | . | .
CN1CCN(C(=O)C[C@@H]2CC[C@H]3[C@@H](COC[C@H](O)CN3C(=O)C3CCOCC3)O2)CC1 | 42.1 | -4.0 | 21.4 | . | . | . | .
CC(C)CC#Cc1cnc2c(c1)C(=O)N([C@H](C)CO)C[C@H](C)[C@H](CN(C)Cc1cccc(C(=O)O)c1)O2 | . | 0.7 | 7.6 | . | . | . | .
OC[C@@H]1[C@H](c2ccc(Br)cc2)[C@@H]2CN(Cc3cncnc3)CCCCN12 | 96.3* | 0.1 | -8.1 | 76.7 | 66.4 | -7.2 | -1.8
COc1ccc2c3c([nH]c2c1)[C@@H](CO)N(C(=O)CN1CCOCC1)CC31CN(CC2CCCC2)C1 | . | 5.0 | -20.7 | . | . | . | .
C[C@@H]1CN([C@H](C)CO)C(=O)c2cc(NC(=O)Nc3ccc(C(F)(F)F)cc3)ccc2O[C@@H](C)CCCCO[C@@H]1CN(C)CC1CCCCC1 | ? | -62.7 | -63.6 | ? | 111.6* | 117.8* | 104.9*
CN(C)C(=O)c1ccc(-c2ccc3c(c2)[C@@H]2[C@@H](CCN2C(=O)c2ccc4c(c2)OCO4)[C@H](CO)N3)cc1 | ? | 2.5 | -8.9 | 103.8* | 77.3 | -25.6 | -6.0
Cc1ccc(S(=O)(=O)Nc2ccc3c(c2)C(=O)N([C@@H](C)CO)C[C@@H](C)[C@@H](CN(C)S(=O)(=O)c2ccc(Cl)cc2)OCCCC[C@H](C)O3)cc1 | 132.5* | 5.8 | -86.4* | 107.3* | 108.9* | -35.9 | 2.1
C[C@H]1CN([C@@H](C)CO)C(=O)c2cc(NC(=O)Nc3ccc(C(F)(F)F)cc3)ccc2O[C@H]1CN(C)S(=O)(=O)c1cccs1 | 122.7* | 2.9 | 9.2 | 102.5* | 57.5 | 4.9 | 85.2*
O=C(C[C@H]1CC[C@H]2[C@@H](COC[C@@H](O)CN2Cc2cc(F)cc(F)c2)O1)NC1CCCC1 | 79.9 | 6.3 | -28.1 | . | . | . | .
O=C(C[C@@H]1CC[C@H]2[C@@H](COC[C@@H](O)CN2C(=O)c2ccncc2)O1)NCc1ccc(-c2ccccc2)cc1 | 116.7* | 4.6 | -23.2 | 11.9 | 14.8 | 0.9 | 18.7
C[C@@H]1CN([C@H](C)CO)S(=O)(=O)c2ccc(-c3ccncc3)cc2O[C@H]1CN(C)C(=O)CN(C)C | . | -0.9 | -4.9 | . | . | . | .
C[C@H]1CN([C@@H](C)CO)C(=O)c2cc(-c3ccccc3F)cnc2O[C@H]1CN(C)Cc1ccccc1F | 47.3 | 6.7 | 4.8 | . | . | . | .
COc1ccc(S(=O)(=O)N(C)C[C@@H]2Oc3ccc(N(C)C)cc3C(=O)N([C@H](C)CO)C[C@@H]2C)cc1 | 18.5 | -1.2 | 2.1 | . | . | . | .
C[C@H]1CN([C@@H](C)CO)C(=O)c2cc(NS(=O)(=O)c3cccs3)ccc2O[C@@H]1CN(C)S(=O)(=O)c1ccc(F)cc1 | 32.8 | -2.9 | 1.2 | . | . | . | .
O=C(C1CCOCC1)N1CC(=O)N2[C@@H](CO)[C@@H](c3ccc(C#CC4CCCC4)cc3)[C@@H]2C1 | . | -6.3 | -22.8 | . | . | . | .
SMILES | T cruzi growth-1 | C diff HTS | Pf Dd2 growth | T cruzi growth-2 | T cruzi growth-3 | 3T3 cytotox | 3T3 cytotox 2
O=C(C[C@H]1C[C@@H]2c3cc(NC(=O)c4ccc5c(c4)OCO5)ccc3O[C@@H]2[C@@H](CO)O1)NCc1cc(F)ccc1F | 52.3 | . | -17.4 | . | . | . | .
O=C(Nc1cc(F)ccc1F)N1CCCCN2[C@H](CO)[C@@H](c3ccc(-c4ccncc4)cc3)[C@H]2C1 | 57.5 | 1.8 | -23.6 | . | . | . | .
C[C@@H]1CN([C@H](C)CO)C(=O)c2cc(/C=C/c3ccccc3)cnc2O[C@H]1CN(C)Cc1ccncc1 | 112.9* | 1.3 | -11.2 | 105.3* | 66.0 | 14.4 | 30.4*
Cn1cnc(CCNC(=O)C[C@@H]2CC[C@@H]3[C@H](COC[C@@H](O)CN3C(=O)Nc3ccc(C(F)(F)F)cc3)O2)c1 | 11.0 | 17.7 | -26.1 | . | . | . | .
O=C(C1CCOCC1)N1CC2(C1)[C@H](c1ccccc1)[C@H](CO)N2C(=O)CC1CC1 | . | -6.3 | 38.6 | . | . | . | .
CC(C)C#Cc1ccc2c(c1)O[C@@H](CN(C)C(=O)c1ccncc1)[C@H](C)CN([C@@H](C)CO)S2(=O)=O | 67.2 | 3.6 | -13.3 | . | . | . | .
COCC#Cc1cnc2c(c1)C(=O)N([C@@H](C)CO)C[C@@H](C)[C@@H](CN(C)C(=O)CCN1CCCCC1)O2 | 49.8 | 2.1 | 42.8 | . | . | . | .
C[C@@H]1CN([C@H](C)CO)C(=O)c2cc(NC(=O)Nc3cccc4ccccc34)ccc2O[C@H]1CN(C)S(=O)(=O)c1cn(C)cn1 | . | -1.1 | -12.6 | . | . | . | .
C[C@@H]1CN([C@@H](C)CO)C(=O)c2cccc(NS(=O)(=O)c3ccc(F)cc3)c2O[C@H]1CN(C)Cc1ccc(C(=O)Nc2ccccc2N)cc1 | . | 4.2 | -67.6 | . | . | . | .
C[C@@H]1CN([C@@H](C)CO)C(=O)c2cc(NC(=O)CCC(F)(F)F)ccc2O[C@H]1CN(C)C(=O)Nc1ccc2c(c1)OCO2 | 54.8 | -0.2 | -11.4 | . | . | . | .
C[C@H](CO)N1C[C@H](C)[C@@H](CN(C)S(=O)(=O)c2cccs2)OCCCC[C@H](C)Oc2ccc(NC(=O)NC3CCCCC3)cc2C1=O | 76.1 | 8.0 | -45.7 | . | . | . | .
OC[C@H]1[C@H](c2ccc(C3=CCCC3)cc2)[C@H]2CN(CCC(F)(F)F)CCCCN21 | 73.6 | -3.5 | 29.9 | . | . | . | .
Cc1ccc(S(=O)(=O)Nc2ccc3c(c2)C(=O)N([C@H](C)CO)C[C@H](C)[C@@H](CN(C)C(=O)Nc2ccc(C(F)(F)F)cc2)OCCCC[C@H](C)O3)cc1 | 108.6* | -2.9 | -49.8 | 105.3* | 113.5* | 3.5 | 11.4
